Assay outcomes as filed in PubChem.
Shown are actives, neighbours in structure and some others; about 8% of the full set was active somewhere.
HCMV inh: human cytomegalovirus inhibition | HFF cells, HCMV-luciferase reporter, 72 h; hits give low values | actives 4.5% (n = 410,000) | activity change, negative = inhibition, % at 57.5 µM | AID 1259415; in the data active = activity change below about -60%; inconclusive = no clear call, values can overlap the other calls; inactive = above about -39%; also: % is scaled to controls: 0 for no effect and ±100 for the full control effect
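Inhibition of viral replication was scored as loss of reporter luminescence in HFFs infected with HCMV-luciferase (MOI 1 PFU/cell) for 72 h; compounds tested at 2 doses, normalized to buffer and Salinomycin controls.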
FMDV antiviral: blocks foot and mouth disease virus; FMDV antiviral cell-based qHTS; Potency, µM (titrated, usually from 57.9 µM), for inactives: at the top dose activity change, negative = inhibition, actives largely listed as inhibitors; actives 1.2% (n = 410,000); AID 1159524; calls by dose curve; tested in HEK293T cells; also: read-out not given here; potency is read from the fitted curve at half-maximal effect; % is scaled to controls: 0 for no effect and ±100 for the full control effect; nearly all actives have a fitted effect of over 45% in size
Marburg entry inh: inhibitors of Marburg virus binding or cell entry; actives 1.8% (n = 300,000); Potency, µM (highest dose often 37.8 µM), for the others: top-dose activity change, negative = inhibition, usual class: inhibitors; Marburg virus pseudotyped entry inhibition, cell reporter; calls by dose curve; tested in HEK293 cells; also: potency is read from the fitted curve at half-maximal effect; % is scaled to controls: 0 for no effect and ±100 for the full control effect
SARS PLpro yeast: SARS-CoV PLP inhibition in yeast | actives 0.19% (n = 330,000) | S. cerevisiae expressing SARS-CoV PLpro, growth rescue | Potency, µM (highest dose often 32.9 µM), for inactives: top-dose activity, positive = growth rescue, hits mostly activators; calls by dose curve; also: potency is read from the fitted curve at half-maximal effect; 0% is about no effect; nearly all actives have a fitted effect of over 55% in size
Lassa entry inh: inhibitors of Lassa virus binding or cell entry | Lassa virus pseudotype entry inhibition, cell reporter | Potency, µM (top dose mostly 37.9 µM), without a hit: at the top dose activity change, negative = inhibition, usual class: inhibitors | actives 1.2% (n = 300,000); calls by dose curve; tested in HEK293 cells; also: potency is read from the fitted curve at half-maximal effect; % is scaled to controls: 0 for no effect and ±100 for the full control effect; nearly all actives have a fitted effect of over 50% in size
HCV inhibitor: blocks hepatitis C virus | Potency, µM (highest dose often 41.8 µM), for the others: at the top dose activity change, negative = inhibition, actives largely listed as inhibitors | Huh7.5.1 HCVcc-Cre infection, luciferase reporter, 44 h | actives 3.4% (n = 340,000); active = well fitted inhibition curve with a large enough effect; inconclusive = small, poorly fitted or top-dose-only effect, or another doubt; inactive = no such curve, though single readings can be large or run the other way; also: potency is read from the fitted curve at half-maximal effect; % is scaled to controls: 0 for no effect and ±100 for the full control effect
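Cells (1,000/well) were plated 4 h before compound, then infected with HCVcc-Cre virus (~0.5 moi). After 44 h further culture, infection was read as luciferase luminescence following a 15 min substrate incubation at room temperature.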
The depositor's hits bear a star; ? = inconclusive; . = no result given; [ ] = dose if it differs, or a comment.

SMILES	HCMV inh	FMDV antiviral	Marburg entry inh	SARS PLpro yeast	Lassa entry inh	HCV inhibitor
COc1cc(C(=O)N/N=C(\c2ccccc2)c2ccccn2)cc(OC)c1OC	-102*	40µM*	.	6%	.	?
O=C(CCCSc1ccccc1)Nc1ccc(Cl)c(S(=O)(=O)N2CCOCC2)c1	0	25µM*	?	-3%	?	?
CCCN1CN(Cc2ccccc2)CNC1=S	-23	?	9%	11µM*	8%	12%
Cc1ccc(C(=O)NCCCNC(=O)c2ccccn2)cc1	18	-9%	2%[46.1 µM]	13%	12%[46.1 µM]	8%
COc1ccccc1C1CCN(Cc2cccc3ccccc23)CC1	-9	?	?	-1%	-25%	7.9µM*
O=C(Nc1ccccc1N1CCCCC1)c1cccc([N+](=O)[O-])c1	-30	-22%	?	-3%	?	?
Cc1ccc(N2C(=O)N3[C@H](c4ccc(Br)cc4)[C@@H]4C(=O)N(C(C)(C)C)C(=O)[C@@H]4[C@]3(C)C2=O)cc1	-85*	-20%	.	3%	.	?
O=c1c2sc3ccccc3c2n(Cc2cccc(C(F)(F)F)c2)c(=O)n1-c1ccccc1	-22	-10%	?	.	?	.
COc1cc(=O)n2c(c1C(=O)N(C)Cc1nccs1)CCN(Cc1ccc(F)c(F)c1)CC2	.	-3%	.	.	.	.
O=C(CCNS(=O)(=O)c1ccc2c(c1)CCN2C(=O)C1CC1)Nc1ccc(Cl)cc1	?	-21%	.	.	-1%[46.1 µM]	.
COc1ccc2c3c(c(=O)oc2c1)C1O[C@](CCCCN2C(=O)c4ccccc4C2=O)(Cc2cc(OC)c(OC)cc21)O3	.	.	.	10%[6.58 µM]	.	.
Cc1ccc(-n2ncc(C(=O)Nc3cc(Cl)ccc3C)c2C2CCNCC2)cc1C	-91*	-22%	.	0%	.	-11%
CC1CN=C(c2ccc(Cl)cc2)c2c3ccc(C(F)(F)F)cc3nn21 (stereo not drawn)	47	.	.	.	.	.
COc1ccc(OCC(=O)N2CCN(C(=O)c3ccc(OC)c(OC)c3)CC2)cc1	22	15%	?	.	5%[46.1 µM]	.
COc1ccc2c(CNCCc3ccccc3OC)c(C(=O)O)n(Cc3ccc(F)cc3Cl)c2c1	-108*	-5%	.	.	-12%[46.1 µM]	.
CCN(CC)C(=O)Cn1cc(C(=O)C(=O)NCCCN2CCCCC2)c2ccccc21	-8	-11%	-13%	-2%	-1%	?
O=C(Cc1cccc2ccccc12)N/N=C/c1ccc(Sc2nc3ccccc3s2)o1	-31	-19%	?	9%	-24%	10µM*
CC(C)(C)OC(=O)NCCCC[C@H](NC(=O)c1nc[nH]c1C(=O)NCC(=O)OCc1ccccc1)C(=O)OC(C)(C)C	-89*	-25%	.	0%	.	2%
CC(C)CC(=O)Nc1ccc2c(c1)oc1ccccc12	105	62%	?	0%	?	22µM*
O=C(CN1C2=NCCCN2c2ccccc21)c1ccc2c(c1)OCO2	-28	.	?	-1%	?	11µM*
COc1ccc(NC(=O)CN(C)C(=O)c2cn(-c3ccccc3)nc2-c2ccc(Cl)cc2)cc1	-28	?	?	-10%	5%	-27%
CCCCNC(=O)CN(Cc1ccco1)S(=O)(=O)c1ccc(C(C)=O)cc1	-32	22%	.	9%	.	11%
C=CCn1cc(CN2CCC(C(=O)Nc3cccc(-c4cccc(F)c4)c3)CC2)c(C)n1	-20	?	?	6%	-1%	?
O=S(=O)(N/N=C/c1ccccc1OCc1ccc(Cl)cc1)c1ccccc1	-83*	62%	?	-15%	-12%	?
CC(=O)Nc1ncnc2c1c(-c1ccc(Cl)cc1)nn2C(C)(C)C	-20	-18%	.	-2%	.	12%
SMILES	HCMV inh	FMDV antiviral	Marburg entry inh	SARS PLpro yeast	Lassa entry inh	HCV inhibitor
CCCCn1c(N)c(N(CCOC)C(=O)CN2C(=O)C3CCCCC3C2=O)c(=O)[nH]c1=O (stereo not drawn)	-18	-18%	.	6%	.	6%
C[N+](C)(C)CC1CCCC(C[N+](C)(C)C)C1=O (stereo not drawn)	-28	?	10µM*	.	?	2.2µM*
COc1ccc(C(=O)Nc2nnc(Cc3ccc(OC)c(OC)c3)s2)c(OC)c1	26	-5%	?	-5%	?	11µM*
Cc1cc(C(C)(C)C)cc(C)c1CCNC(=O)c1c(C)noc1C	?	?	?	0%	?	11µM*
CC1=CC(=C2C(=O)c3ccccc3C2=O)C=C(C)N1C	16	24%	?	2%	?	11%
COc1ccc(OCC(O)CNS(=O)(=O)c2cccs2)cc1 (stereo not drawn)	11	-1%	.	1%	.	-5%
O=C(C1CCN(c2nc3ccccc3[nH]2)CC1)N1CCN(c2ccccc2)CC1	0	-26%	.	.	-3%[46.1 µM]	.
O=C(O)C1CCC(Cn2c(SCc3cc(=O)n4ccccc4n3)nc3ccsc3c2=O)CC1 (stereo not drawn)	1	-13%	-4%[46.1 µM]	7%	.	29%
O=C(/C=C/c1ccco1)Nc1ccc(S(=O)(=O)N2CCOCC2)cc1	-18	5%	4%	0%	-15%	3.5µM*
COc1ccccc1/C=C/C=N/NC(=O)c1cc(-c2ccc(C)o2)[nH]n1	?	-6%	?	1%	?	10µM*
COc1ccc(C(=O)NCC(c2ccc(N(C)C)cc2)N2CCc3ccccc32)cc1 (stereo not drawn)	-71*	-18%	.	.	?	.
Brc1ccc(-c2cn3ccccc3n2)s1	-11	-65%	?	-42%	?	8.9µM*
Cc1cc(C)c(NC(=S)NC(=O)c2ccc(-c3ccccc3)cc2)c(C)c1	-84*	?	?	-3%	8.9µM*	3%
N#Cc1ccccc1NC(=O)CSc1ccc([N+](=O)[O-])cn1	-66*	-3%	8%[46.1 µM]	1%	4%[46.1 µM]	5%
CCCCNC(=O)CCCN1C(=O)c2ccccc2Sc2ncccc21	-10	-4%	.	.	-3%[46.1 µM]	.
CCNC(=S)N1CCN(c2ccccc2OCC)CC1	-31	-17%	-25%	-10%	0%	15%
CC(C)(C)c1cc(NC(=O)CCSc2nnc3ccccn23)cc(C(C)(C)C)c1	-30	-17%	?	.	-26%	4µM*
CN(C)/C=C/C(=O)c1ccc2noc(-c3ccccc3)c2c1	-63*	-6%	5%[46.1 µM]	-3%	-14%[46.1 µM]	?
Cc1ccc(NC(=O)c2nc(S(C)(=O)=O)ncc2N(Cc2ccccc2)Cc2ccco2)c(C)c1	-10	-23%	5%[46.1 µM]	.	-18%[46.1 µM]	.
CCOC(=O)C1CCN(C(=O)C2CCN(c3nn4c(=O)cc(C)nc4s3)CC2)CC1	23	-11%	.	3%	.	5%
Cc1ccc(NS(=O)(=O)c2ccc(NC(=O)N3CCCC3)cc2)cc1C	15	-14%	.	.	20%[46.1 µM]	.
